Source: PubChem (National Center for Advancing Translational Sciences (NCATS))
FMDV antiviral: foot and mouth disease virus antiviral activity | FMDV antiviral cell-based qHTS | Potency, µM (titrated, usually from 57.9 µM), for inactives: top-dose activity change, negative = inhibition, actives largely listed as inhibitors | hit rate 1.2% among 410,000; calls by dose curve; tested in HEK293T cells; note: read-out not given here; potency is the fitted concentration of half-maximal effect; nearly all actives have a fitted effect of over 45% in size
HCV inh: HCV inhibition; Huh7.5.1 HCVcc-Cre infection, luciferase reporter, 44 h; hit rate 3.4% among 340,000; Potency, µM (highest dose often 41.8 µM), for inactives: top-dose activity change, negative = inhibition, actives largely listed as inhibitors; active = well fitted inhibition curve with a large enough effect; inconclusive = small, poorly fitted or top-dose-only effect, or another doubt; inactive = no such curve, though single readings can be large or run the other way; note: potency is the fitted concentration of half-maximal effect
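Luciferase read-out (15 sec integration) after a 15 min room-temperature substrate step quantifies HCVcc-Cre infection. Cells, 1,000 per well, had compound added 4 h post-plating, then virus at ~0.5 moi, and were cultured 44 h.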
HCMV antiviral: human cytomegalovirus inhibition; activity change, negative = inhibition, % at 57.5 µM; HFF cells, HCMV-luciferase reporter, 72 h; stronger effect = lower value; hit rate 4.5% among 410,000; in the data active = activity change below about -60%; inconclusive = no clear call, values can overlap the other calls; inactive = above about -39%
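Inhibition of viral replication was scored as loss of reporter luminescence in HFFs infected with HCMV-luciferase (MOI 1 PFU/cell) for 72 h; compounds tested at 2 doses, normalized to buffer and Salinomycin controls.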
LASV entry inh: Lassa virus entry inhibition; hit rate 1.2% among 300,000; Lassa virus pseudotype entry inhibition, cell reporter; Potency, µM (titrated, usually from 37.9 µM), without a hit: top-dose activity change, negative = inhibition, most hits filed as inhibitors; calls by dose curve; tested in HEK293 cells; note: potency is the fitted concentration of half-maximal effect; nearly all actives have a fitted effect of over 50% in size
Marburg entry inh: Marburg virus entry inhibition. hit rate 1.8% among 300,000. Marburg virus pseudotyped entry inhibition, cell reporter. Potency, µM (titrated, usually from 37.8 µM), inactives show top-dose activity change, negative = inhibition, usual class: inhibitors; calls by dose curve; tested in HEK293 cells; note: potency is the fitted concentration of half-maximal effect
The depositor's hits bear a star; ? = inconclusive; nt = not tested or not shown; [ ] = dose if it differs, or a comment. Rows were chosen to be rich in hits. Some 7.9% of all compounds tested hit in one or more screens of this group. % is set by controls: 0 for no effect and ±100 for the full control effect.

SMILES	FMDV antiviral	HCV inh	HCMV antiviral	LASV entry inh	Marburg entry inh
O=C(Cc1cccs1)NC1CC(=O)N(c2ccccc2)C1 (stereo unspecified)	-22.3%	nt	15.6	?	nt
COc1cccc(C(=O)N(Cc2cc3ccc(C)cc3nc2N(C)C)C2CC2)c1OC	-10.9%	nt	nt	nt	nt
Cc1cc(C)c2nc(NNC(=O)c3ccc(S(=O)(=O)N4CC(C)CC(C)C4)cc3)sc2c1 (stereo unspecified)	-19.1%	7.08µM*	-98.0*	?	14.6µM*
Cc1ccc(C(=O)COC(=O)c2cccc(NC(=O)c3ccc(Cl)cc3Cl)c2)cc1	-17.6%	nt	11.9	12.7%[46.1 µM]	-1.4%[46.1 µM]
O=C(CCN1C(=O)c2ccccc2S1(=O)=O)Nc1ccc2c(c1)OCCO2	nt	11.2%	10.6	1.3%	0.3%
O=S(=O)(c1ccc(Cl)cc1)c1nnn2c1nc(NC1CCCCC1)c1sccc12	?	nt	-25.7	-1.1%[46.1 µM]	nt
CC(=O)Nc1c(C)nn(-c2ccccc2)c1N1CCC(C(=O)Nc2ccccc2C(F)(F)F)CC1	-0.3%	nt	48.5	-8.1%[46.1 µM]	nt
O=C(COc1ccc(F)cc1)NCc1ccc2c(c1)CCN2C(=O)c1ccc(F)cc1	0.0%	nt	11.7	?	nt
CCc1ccc(C2C(C(=O)Nc3ccccc3OC)=C(C)Nc3c(C(=O)Nc4ccc(C)cc4)cnn32)cc1 (stereo unspecified)	-1.1%	nt	-34.1	-1.6%[46.1 µM]	nt
CC(C)Cn1cc(NC(=O)N2CCN(c3cccc(Cl)c3)CC2)c2ccccc2c1=O	-18.1%	nt	-16.1	-0.8%[46.1 µM]	nt
OCCCc1nc2ccccc2n1CCc1ccccc1	-2.7%	13.9%	-20.4	0.3%	-1.8%
COc1cc(-c2cc(C)c3cccc(OC)c3n2)cc2c1OCCN(C(=O)CCn1nc(C)cc1C)C2	-13.6%	nt	nt	nt	nt
Cc1ccc(-c2nc(S(=O)(=O)c3ccc(C)cc3)c(N3CCCCC3)o2)cc1	39.4%	nt	20.4	?	nt
COc1ccc(-c2onc(C)c2C)cc1S(=O)(=O)N1CCC(C)CC1	-22.2%	nt	-79.3*	-21.4%[46.1 µM]	nt
Cc1ccc(Cn2c(C)c3cnn(CC(=O)NC4CCCC4)c(=O)c3c2C)cc1	-6.9%	5.6%	-16.0	nt	nt
CC(C)N(Cc1ccccc1)C(=O)Cn1ncc2c3ccccc3n(Cc3ccccc3)c2c1=O	-24.4%	nt	-6.2	-24.1%[46.1 µM]	-9.3%[46.1 µM]
CCN(CC)S(=O)(=O)c1cc(NC(=O)CCCOc2ccc(C(C)=O)cc2)ccc1C	15.8µM*	10µM*	14.2	?	?
Cc1ccc(Cn2c(C)c3cnn(CC(=O)N4CCN(c5cc(C)ccc5C)CC4)c(=O)c3c2C)cc1	?	nt	?	-26.4%[46.1 µM]	?
CC(=O)Nc1c(O)[nH]c2ccccc12	nt	4.7%	10.9	6.4%	24.3%
Cn1cc(-c2cc3n(n2)CCC(=O)N3CCCC(=O)Nc2ccccc2Cl)c2ccccc21	-26.9%	nt	-61.8*	-24.6%[46.1 µM]	nt
COc1cc(C(=O)NC(=S)Nc2ccc(Cc3ccncc3)cc2)cc(OC)c1OC	-17.1%	?	-23.6	nt	nt
COc1ccccc1N(Cc1ccccc1)S(=O)(=O)c1cccc(C(=O)NC2CC(C)(C)NC(C)(C)C2)c1	8.1%	2.24µM*	-33.8	?	?
Cc1[nH]c2ccccc2c1/C=N/Nc1ccc([N+](=O)[O-])cc1	17.1%	2µM*	-30.5	20.6%	-19.2%
Cc1cc(Nc2cccc(Cl)c2)nc2ccc(NC(=O)c3cncc(Br)c3)cc12	-13.4%	nt	-99.7*	-20.8%[46.1 µM]	nt
N#Cc1ccc(C(c2nnnn2C2CCCC2)N2CCC(Cc3ccccc3)CC2)cc1 (stereo unspecified)	-11.1%	-2.1%	-90.5*	-3.9%	-28.1%
SMILES	FMDV antiviral	HCV inh	HCMV antiviral	LASV entry inh	Marburg entry inh
COc1ccc(CCN2C(=O)CSC2=Nc2ccc(C)cc2C)cc1OC	12.6µM*	?	-8.8	?	?
COc1ccccc1CNc1nc(NCc2ccc3occc3c2)c2sccc2n1	25.1µM*	nt	?	nt	nt
CC(=O)Nc1ccc(C(=O)N/N=C/c2cc(Br)cc(Br)c2O)cc1	-14.4%	-7.6%	-7.8	?	10µM*
O=c1c(OC2OC(CO)C(O)C(O)C2O)c(-c2ccc(O)c(O)c2)oc2cc(O)cc(O)c12 (stereo unspecified)	-21.2%	-10.7%[8.37 µM]	8.4	0.0%	14.6µM*
CN(C)C(=O)c1cccc(-c2cnc3c(NC=O)cc(-c4cccc(C(F)(F)F)c4)cn23)c1	31.6µM*	nt	?	nt	nt
CN(CCO)C(=O)c1cn(C2CCCN(Cc3ccc4ccccc4c3)C2)nn1 (stereo unspecified)	-22.1%	nt	nt	nt	nt
COc1ccc(Nc2nc(-c3cccs3)nc3ccccc23)c(OC)c1	-14.9%	11.2µM*	-33.3	?	?
CC(C)(C)NC(=O)C1CCN(c2nc3ccccc3nc2C(F)(F)F)CC1	-5.0%	nt	-5.1	-0.5%[46.1 µM]	nt
Cc1ccc(C)c(N2CCN(S(=O)(=O)c3ccc4c(c3)CC(C)N4C(=O)C3CC3)CC2)c1 (stereo unspecified)	-26.0%	?	?	?	?
COc1ccc2c(c1)CC/C=C(/c1ccccc1)CCO2	nt	nt	-7.7	nt	nt
O=c1[nH]c(=O)n(-c2ccccc2)c2c1C(C(F)(F)F)(C(F)(F)F)N=C(CCC1CCCCC1)N2	25.1µM*	?	-10.1	11.2µM*	?
CC(=O)c1c(C)oc2c(Cl)cc(NS(=O)(=O)c3cc(C)c(C)cc3C)cc12	-4.5%	nt	6.7	6.6%[46.1 µM]	-0.7%[46.1 µM]
CN(C)c1cccc(C(=O)N2CCC(c3ccncc3)CC2)c1	-10.3%	nt	-30.5	-11.4%[46.1 µM]	nt
COC1CCCCC1C1CCN(C(=O)c2ccco2)CC1 (stereo unspecified)	nt	nt	nt	nt	-3.8%[14.2 µM]
NCCC[C@@](N)(C(=O)O)C(F)F	nt	nt	nt	nt	-4.6%
CCc1ccc(/C=C/c2c([N+](=O)[O-])c(=O)n(C)c(=O)n2C)cc1	15.8µM*	?	-97.9*	nt	nt
CC(C)c1ccc(Nc2ncc3c(n2)CCN(C(=O)Nc2ccc(F)c(Cl)c2)C3)cc1	?	nt	-75.3*	nt	nt
CC(C)=CCC/C(C)=C/CO/N=C1/C[C@@H](O)[C@@H](O)[C@@H]2[C@@H]3C(=O)N(C[C@@H]4CCCO4)C(=O)[C@H]3CC[C@H]12	nt	nt	nt	nt	-5.0%[14.2 µM]
CCC(=O)N1CCCc2cc(S(=O)(=O)N3CCN(c4ncccn4)CC3)ccc21	-1.1%	16.6%	3.1	nt	nt
Cc1ccccc1Nc1c(-c2ccccc2O)nc2sccn12	-10.4%	nt	-64.4*	4.7%[46.1 µM]	3.4%[46.1 µM]
Fc1cc(Br)ccc1Nc1c2c(nc3nc(-c4cccs4)nn13)CCCC2	?	nt	-60.0*	?	nt
Cc1ccc(-c2nc3c(C)cccn3c2Nc2ccccc2C)s1	-13.2%	nt	-65.0*	20.9%[46.1 µM]	-22.0%[46.1 µM]
O=C(CNC1CCCCCC1)Nc1ccccc1N1CCCCC1	-13.8%	?	-29.4	?	?
